Measurements reported in PubChem BioAssay.
Several values for one entry are separate records, joined by “and”; a condition that tells them apart may be missing. Equal entries are not always repeated. Activity calls are given as the source filed them.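 How the source made its calls, unless noted: active means thallium flux through the channel raised or lowered by more than 3 SD from vehicle-only wells, actives on both sides; inactive means the rest.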

Columns and labels:
[1] = liver-stage malaria parasite growth inhibition, primary screen, cell-based, HepG2, luciferase luminescence, HepG2 viability (AID 624349; in the data active means parasite load remaining mostly below about 12%, no sharp cut-off; inactive means mostly above about 10%;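 further: 100% = mean of DMSO negative control wells on the same plate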); details: P. berghei liver stage in HepG2, luciferase luminescence, concentration not given here; parasite load remaining: stronger effect = lower value; viability: measured here: HepG2 viability without parasites
[2] = sensitizers of A549 cells to miR-34 induction, primary screen, imaging, A549 dox-inducible miR-34, nuclei and caspase counts (AID 1347080;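 active means compounds whose cell count with miR-34 switched on is under 0.7 times the count with it off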); details: A549 miR-34 inducible, Hoechst nuclei count, 48 h
[3] = system: F380Y; assay: modulators of BK channel variants, profiling panel, selectivity assay, cell-based, U2OS BacMam, thallium flux, beta subunits (AID 1259406); details: at 30 µM;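 further: initial slope of Thallos dye fluorescence rise after thallium is added; log ratio against the mean of 0.3% DMSO vehicle wells on the same plate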
[4] = system: F380Y/beta1; assay: as above; details: at 30 µM
[5] = system: F380Y/beta2Delta; assay: as above; details: at 30 µM
[6] = system: F380Y/beta4; assay: as above; details: at 30 µM
[7] = target: Calcium-activated potassium channel subunit alpha-1 (Homo sapiens) + Leucine-rich repeat-containing protein 26 (Homo sapiens) (UniProt Q12791+Q2I0M4); assay: as above; details: F380Y/Slo1WT/gamma1, at 30 µM
[8] = system: R275C; assay: as above; details: at 30 µM
[9] = system: R275C/beta1; assay: as above; details: at 30 µM
[10] = system: R275C/beta2Delta; assay: as above; details: at 30 µM
[11] = system: R275C/beta4; assay: as above; details: at 30 µM
[12] = system: R275C/Slo1WT/beta2; assay: as above; details: at 30 µM
[13] = Cy5 fluorescence interference with SSB-bound oligo, artefact control for HCV NS3 helicase inhibitor project, biochemical, NIH Clinical Collection, E. coli SSB (AID 743268; call rule not given here)
[14] = system: Hepatitis C virus NS3 helicase; assay: HCV NS3 helicase inhibitors, primary screen, biochemical, fluorescence polarization, NIH Clinical Collection (AID 743270; call rule not given here); details: NS3 helicase binding to Cy5-dT15 DNA, stronger effect = higher value, concentration not given here
[15] = target: Single-stranded DNA-binding protein (Escherichia coli (strain K12)) (UniProt P0AGE0); assay: E. coli SSB displacement from DNA, counter-screen for HCV NS3 helicase inhibitor project, biochemical, fluorescence polarization, NIH Clinical Collection (AID 743271; in the data active means inhibition above about 28%); details: stronger effect = higher value, concentration not given here
[16] = fluorescence interference in NS3h assay format, artefact control for HCV NS3 helicase inhibitor project, biochemical, NIH Clinical Collection (AID 743272; call rule not given here;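 further: HCV NS3 helicase with a Cy5 labelled single stranded DNA probe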); details: fluorescence interference counterscreen, stronger effect = lower value
[17] = survival rescue of mitochondrial mutant cells in low glucose, primary screen, MELAS cybrids, Rieske KO mouse fibroblasts, CellTiter-Glo (AID 1508586;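 active means mean z-score across replicates of 1.96 or higher in either the MELAS or the Rieske mutant cell line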;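 further: z relative to plate mean and SD of compound and empty wells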)
[18] = viability rescue of complex I mutant cybrids, primary screen, cell-based, galactose medium, ATP luminescence (AID 1645843;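 active means z-score of at least 1.8 in each of two replicates, scored against plate mean and spread of sample wells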;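 further: positive z means more ATP and so rescue of galactose-driven cybrid death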); details: complex I mutant cybrid cells, 72 h, stronger effect = higher value
[19] = system: Neuropilin-2 / VEGF-C interaction (human); assay: inhibitors of NRP2–VEGF-C binding, biochemical, microplate binding format, z-score (AID 743281; call rule not given here); details: microplate NRP2/VEGF-C binding assay; stronger effect = lower value
[20] = modulation of C. elegans fzo-1 (AID 1259413; call rule not given here;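 further: fzo-1 mutant C. elegans worms in liquid wells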); details: C. elegans fzo-1 modulator screen, mean read-out; stronger effect = higher value
[21] = stronger effect = lower value, cell number ratio, induced over uninduced
[22] = measured here: relative caspase fold change +Dox/-Dox
[23] = measured here: total cells with miR-34 induction, stronger effect = lower value
[24] = measured here: total cells without miR-34 induction

Sequence of Calcium-activated potassium channel subunit alpha-1 (Homo sapiens) + Leucine-rich repeat-containing protein 26 (Homo sapiens) (Q2I0M4 whole entry, looked up, one chain of several): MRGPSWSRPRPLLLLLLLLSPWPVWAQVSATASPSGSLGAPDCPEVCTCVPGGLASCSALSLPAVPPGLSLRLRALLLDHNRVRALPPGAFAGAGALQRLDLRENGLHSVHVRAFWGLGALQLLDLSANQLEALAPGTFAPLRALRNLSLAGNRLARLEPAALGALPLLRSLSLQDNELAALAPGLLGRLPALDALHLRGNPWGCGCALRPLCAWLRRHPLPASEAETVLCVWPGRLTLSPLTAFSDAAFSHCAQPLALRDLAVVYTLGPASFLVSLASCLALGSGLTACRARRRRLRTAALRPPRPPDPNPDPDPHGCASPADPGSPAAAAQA

C[n+]1ccccc1C=NO
inactive: parasite load remaining [1] 51.7% | fold change [2, 21] 0.861 | log fold change Tl+ flux [3] -0.0173 | log fold change Tl+ flux [4] 0.0118 | log fold change Tl+ flux [5] -0.00109 | log fold change Tl+ flux [6] -0.0377 | log fold change Tl+ flux [7] -0.000474 | log fold change Tl+ flux [8] -0.00984 | log fold change Tl+ flux [9] 0.0135 | log fold change Tl+ flux [10] 0.00623 | log fold change Tl+ flux [11] -0.0487 | log fold change Tl+ flux [12] -0.0159
13300: cell count [2, 24]
11500: cell count [2, 23]
4.73: fold change [2, 22]
127%: viability [1]

C=C1/C(=C\C=C2/CCC[C@]3(C)[C@@H]([C@H](C)CCCC(C)(C)O)CC[C@@H]23)C[C@@H](O)C[C@@H]1O
active: log fold change Tl+ flux [9] 0.0898
1.63 and 1.45: fold change [2, 22]
5100 and 8330: cell count [2, 23]
4940 and 8850: cell count [2, 24]
inactive: parasite load remaining [1] 39.1% and 53.6% | fluorescence ratio [13] 0.98 | inhibition [14] 3.56% | inhibition [15] 2.21% | fluorescence ratio [16] 0.91 | fold change [2, 21] 1.03 and 0.94 | z-score ([17]; MELAS cybrid survival, CellTiter-Glo 48 h, stronger effect = higher value) -0.162 | z-score [18] -0.805 | log fold change Tl+ flux [3] 0.103 | log fold change Tl+ flux [4] 0.0867 | log fold change Tl+ flux [5] 0.0281 | log fold change Tl+ flux [6] 0.0801 | log fold change Tl+ flux [7] 0.0668 | log fold change Tl+ flux [8] -0.0123 | log fold change Tl+ flux [10] 0.0428 | log fold change Tl+ flux [11] 0.0602 | log fold change Tl+ flux [12] -0.0015
72.4% and 142%: viability [1]
-0.598: z-score ([17]; Rieske KO mouse fibroblast survival, CellTiter-Glo 72 h)

Nc1ncnc2c1ncn2[C@@H]1O[C@H](CO)C[C@@H]1O
93.2%: viability [1]
inactive: parasite load remaining [1] 137% | fluorescence ratio [13] 0.96 | inhibition [14] -2.77% | inhibition [15] 2.21% | fluorescence ratio [16] 0.87 | z-score [19] -0.398 | mean signal [20] 230 | log fold change Tl+ flux [3] 0.0402 | log fold change Tl+ flux [4] 0.0107 | log fold change Tl+ flux [5] -0.0103 | log fold change Tl+ flux [6] 0.0334 | log fold change Tl+ flux [7] 0.00963 | log fold change Tl+ flux [8] -0.0453 | log fold change Tl+ flux [9] -0.0213 | log fold change Tl+ flux [10] 0.0189 | log fold change Tl+ flux [11] -0.00206 | log fold change Tl+ flux [12] 0.0268

O=C1N=C(O)CN1N=Cc1ccc(-c2ccc([N+](=O)[O-])cc2)o1
7170: cell count [2, 23]
83.3%: viability [1]
inactive: parasite load remaining [1] 10.7% | fluorescence ratio [13] 1.04 | inhibition [14] 0.45% | inhibition [15] 7.91% | fluorescence ratio [16] 0.97 | fold change [2, 21] 0.951 | z-score [18] -0.1 | log fold change Tl+ flux [3] 0.0284 | log fold change Tl+ flux [5] 0.0246 | log fold change Tl+ flux [6] -0.0396 | log fold change Tl+ flux [7] 0.0789 | log fold change Tl+ flux [8] 0.0615 | log fold change Tl+ flux [9] 0.0553 | log fold change Tl+ flux [10] 0.0141 | log fold change Tl+ flux [11] 0.0532 | log fold change Tl+ flux [12] 0.0367
7540: cell count [2, 24]
active: log fold change Tl+ flux [4] 0.16
1.68: fold change [2, 22]

CC(=CCC1=C(C)C(=O)c2ccccc2C1=O)CCCC(C)CCCC(C)CCCC(C)C (stereo unspecified)
97.8%: viability [1]
inactive: parasite load remaining [1] 49.5% | fluorescence ratio [13] 1.04 | inhibition [14] -1.36% | inhibition [15] 3.34% | fluorescence ratio [16] 0.97 | fold change [2, 21] 1.25 | z-score [18] -1.38 | log fold change Tl+ flux [3] -0.0115 | log fold change Tl+ flux [4] 0.045 | log fold change Tl+ flux [5] 0.0296 | log fold change Tl+ flux [6] 0.0448 | log fold change Tl+ flux [7] 0.0507 | log fold change Tl+ flux [8] 0.0242 | log fold change Tl+ flux [9] 0.0513 | log fold change Tl+ flux [10] 0.0188 | log fold change Tl+ flux [11] 0.0575 | log fold change Tl+ flux [12] -0.0288
6060: cell count [2, 24]
7560: cell count [2, 23]
2.78: fold change [2, 22]

CC(=O)OCC(=O)[C@@]1(O)CC[C@H]2[C@@H]3CCC4=CC(=O)CCC4(C)[C@H]3C(=O)CC21C (stereo partly specified)
inactive: mean signal [20] 237

C[C@H]1O[C@@H](O[C@H]2[C@@H](O)C[C@H](O[C@H]3[C@@H](O)C[C@H](O[C@H]4CC[C@@]5(C)[C@H](CC[C@@H]6[C@@H]5C[C@@H](O)[C@]5(C)C(C7=CC(=O)OC7)CC[C@]65O)C4)O[C@@H]3C)O[C@@H]2C)C[C@H](O)[C@@H]1O (stereo partly specified)
8.28%: viability [1]
266: cell count [2, 23]
1.15: fold change [2, 22]
inactive: parasite load remaining [1] -5.28% | fluorescence ratio [13] 0.93 | inhibition [14] -1.36% | inhibition [15] 4.86% | fluorescence ratio [16] 0.99 | z-score [18] -0.815 | log fold change Tl+ flux [3] -0.0279 | log fold change Tl+ flux [4] 0.0633 | log fold change Tl+ flux [5] 0.00458 | log fold change Tl+ flux [6] -0.0566 | log fold change Tl+ flux [7] -0.00567 | log fold change Tl+ flux [8] -0.0269 | log fold change Tl+ flux [9] -0.0167 | log fold change Tl+ flux [10] -0.0151 | log fold change Tl+ flux [11] -0.0475 | log fold change Tl+ flux [12] 0.0268
560: cell count [2, 24]
active: fold change [2, 21] 0.475
